Screens deposited in PubChem BioAssay by several laboratories.
Peg3 promoter: reduces Peg3 promoter-driven luciferase expression in HeLa; AID 588405; HeLa PEG-Prom luciferase reporter, luminescence, overnight; 360,000 compounds, 1.7% hits; inhibition, % at 20 µM;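 active = inhibition of at least 50% at 20 µM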
KKLEB cytotox: CF airway cell cytotoxicity counter-screen. KKLEB CF airway cells viability, ATPlite luminescence, overnight; hits give low values; cells stimulated with P. aeruginosa culture filtrate. activity change (cytotoxicity), % at 5 µM. 360,000 compounds, 0.36% hits. AID 602141;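 active = corrected activity change at or below -50% at 5 µM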
CF NFkB block: inhibitors of cystic fibrosis induced NF-kB | 360,000 compounds, 0.86% hits | AID 588850 | inhibition, % at 5 µM | KKLEB NF-kB-GFP reporter, PAF-induced, GFP fluorescence overnight;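 active = at least 50% inhibition at 5 µM, scaled per plate between neutral and stimulator controls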;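 note: PAF is a Pseudomonas aeruginosa culture filtrate used as stimulus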
HIF-2a inh: blocks HIF-2a reporter activity; 786-0 RCC cells HIF-2a reporter, luciferase luminescence, overnight; inhibition, % at 18.8 µM; 360,000 compounds, 0.72% hits;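 active = inhibition of the luminescence signal of 40% or more relative to plate controls, in a single-dose primary screen at 18.75 µM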
MITF TRPM1 inh: MITF TRPM1 promoter inhibition in SK-MEL-5 cells; SK-MEL-5 TRPM1 promoter luciferase, 24 h; 330,000 compounds, 0.83% hits; AID 488899; inhibition, % at 12.5 µM;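 active = mean inhibition across replicates of 60% or more, whatever share of single replicates reaches that level; inconclusive = some that reach 60%, reason not given; inactive = mean inhibition across replicates below 60%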
Shn3 inh set2: inhibitors of Schnurri-3 3'UTR reporter in osteoblasts; Clone20 osteoblast Shn3 3'UTR firefly luciferase, 24 h; 360,000 compounds, 0.52% hits; inhibition, % at 12.5 µM;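 active = mean inhibition of at least 75% with every replicate also reaching 75%; inconclusive = mean inhibition at least 75% but some replicate below; inactive = mean inhibition below 75%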
Numbers stand for hits. An excerpt weighted towards active compounds, which were near 2.8% of everything screened.

How did CCN(CC)c1ccc(-c2sc(Nc3ccccc3)n[n+]2-c2ccc(F)cc2)cc1 do in these assays?
Peg3 promoter: inactive; KKLEB cytotox: inactive; CF NFkB block: inactive; HIF-2a inh: inactive; MITF TRPM1 inh: inactive; Shn3 inh set2: inactive

Results for CCC(=O)NC(c1ccc(C)cc1)c1cc(Cl)c2cccnc2c1O (stereo not given) ?
Peg3 promoter: inactive; KKLEB cytotox: inactive; CF NFkB block: inactive; HIF-2a inh: inactive; MITF TRPM1 inh: inactive; Shn3 inh set2: inactive

Results for Cc1cc(/C=C2\SC(=S)N(C)C2=O)c(C)n1-c1ccc(O)cc1 ?
Peg3 promoter: 62; KKLEB cytotox: inactive; CF NFkB block: inactive; HIF-2a inh: 45; MITF TRPM1 inh: 76; Shn3 inh set2: inactive

How did Cc1cc(-n2c(C)cc(C(=O)CN3C(=O)C(=O)N(C)C3=O)c2C)no1 do in these assays?
Peg3 promoter: inactive; KKLEB cytotox: inactive; CF NFkB block: inactive; HIF-2a inh: inactive; MITF TRPM1 inh: inactive; Shn3 inh set2: inactive

What do the screens show for `Cc1cc(C)c(C(=O)C2OC(=O)C(C)(C)C(=O)C2(C)C)c(C)c1` (stereo not given)?
Peg3 promoter: inactive; KKLEB cytotox: inactive; CF NFkB block: inactive; HIF-2a inh: inactive; MITF TRPM1 inh: inactive; Shn3 inh set2: inactive

What do the screens show for `Cc1ccc(C)c(S(=O)(=O)Nc2ccc(O)c3ccccc23)c1`?
Peg3 promoter: inactive; KKLEB cytotox: -53; CF NFkB block: 86; HIF-2a inh: inactive; MITF TRPM1 inh: inactive; Shn3 inh set2: inactive

Results for COc1ccc([C@H]2CC(=O)C=C(c3ccc4c(c3)OCO4)C2)cc1OC ?
Peg3 promoter: inactive; KKLEB cytotox: inactive; CF NFkB block: inactive; HIF-2a inh: inactive; Shn3 inh set2: 86

How did O=C(OCc1nnc(-c2cccs2)o1)C1=NN(c2ccccc2)C(=O)CC1 do in these assays?
Peg3 promoter: inactive; KKLEB cytotox: inactive; CF NFkB block: inactive; HIF-2a inh: inactive; MITF TRPM1 inh: inactive; Shn3 inh set2: inactive

Results for Cc1nnc(SCC(=O)N2c3ccccc3CC2C)[nH]c1=O (stereo not given) ?
Peg3 promoter: inactive; KKLEB cytotox: inactive; CF NFkB block: inactive; HIF-2a inh: inactive; MITF TRPM1 inh: inactive; Shn3 inh set2: inactive

Results for Cc1cc(C)c(-c2csc(NC(=O)/C=C/c3cccs3)n2)c(C)c1 ?
Peg3 promoter: inactive; KKLEB cytotox: -61.9; CF NFkB block: 58.2; HIF-2a inh: inactive; MITF TRPM1 inh: inactive; Shn3 inh set2: inactive

How did Cc1ccc(S(=O)(=O)N[C@@H](Cc2ccccc2)C(=O)CCl)cc1 do in these assays?
Peg3 promoter: 101; KKLEB cytotox: inactive; CF NFkB block: 72; HIF-2a inh: inactive; MITF TRPM1 inh: inactive; Shn3 inh set2: inactive

Results for Cc1cc(C)c(NC(=S)NC(NC(=O)c2ccccc2)C(Cl)(Cl)Cl)c(C)c1 (stereo not given) ?
Peg3 promoter: 69; KKLEB cytotox: inactive; CF NFkB block: inactive; HIF-2a inh: inactive; MITF TRPM1 inh: inactive; Shn3 inh set2: inactive

How did COc1ccc(NC(=O)c2oc3ccccc3c2CSC)cc1S(=O)(=O)N1CCOCC1 do in these assays?
Peg3 promoter: inactive; KKLEB cytotox: inactive; CF NFkB block: inactive; HIF-2a inh: inactive; MITF TRPM1 inh: inactive; Shn3 inh set2: inactive

Results for COc1nc(NCCc2ccc(OC)c(OC)c2)nc(OC)n1 ?
Peg3 promoter: inactive; KKLEB cytotox: inactive; CF NFkB block: inactive; HIF-2a inh: inactive; MITF TRPM1 inh: inactive; Shn3 inh set2: inactive

What do the screens show for `CC1CCN(C(=O)CCN2C(=O)/C(=C/c3cccs3)SC2=S)CC1`?
Peg3 promoter: 94; KKLEB cytotox: inactive; CF NFkB block: inactive; HIF-2a inh: inactive; MITF TRPM1 inh: inactive; Shn3 inh set2: inactive

Results for COc1ccc2oc(=Nc3ccccc3)c(-c3nc4ccccc4[nH]3)cc2c1 ?
Peg3 promoter: inactive; KKLEB cytotox: -67; CF NFkB block: inactive; HIF-2a inh: inactive; MITF TRPM1 inh: inactive; Shn3 inh set2: inactive

Results for COc1ccc(C(=O)c2sc(Nc3ccccc3)nc2N)cc1OC ?
Peg3 promoter: 78; KKLEB cytotox: inactive; CF NFkB block: inactive; HIF-2a inh: inactive; MITF TRPM1 inh: inactive; Shn3 inh set2: inactive

What do the screens show for `c1ccc2c(-c3[nH]ncc3CNCCCn3ncc4ccccc43)cccc2c1`?
Peg3 promoter: inactive; KKLEB cytotox: inactive; CF NFkB block: inactive; HIF-2a inh: inactive; MITF TRPM1 inh: inactive; Shn3 inh set2: 90

Results for c1ccc(Nc2ncnc3sc4c(c23)CCC4)cc1 ?
Peg3 promoter: inactive; KKLEB cytotox: inactive; CF NFkB block: inactive; HIF-2a inh: inactive; MITF TRPM1 inh: inactive; Shn3 inh set2: inactive

Results for Cc1ccc(-c2cc(C(=O)N3CC(C)OC(C)C3)c3ccccc3n2)o1 (stereo not given) ?
Peg3 promoter: inactive; KKLEB cytotox: inactive; CF NFkB block: inactive; HIF-2a inh: inactive; MITF TRPM1 inh: inactive; Shn3 inh set2: inactive

What do the screens show for `O=C(COc1ccccc1)NNc1nc2c(F)cc(F)cc2s1`?
Peg3 promoter: inactive; KKLEB cytotox: inactive; CF NFkB block: inactive; HIF-2a inh: inactive; MITF TRPM1 inh: inactive; Shn3 inh set2: inactive

Results for CCOC(=O)c1sc(NC(=O)CSc2nnc(C(C)C)n2CC)nc1C ?
Peg3 promoter: 52; KKLEB cytotox: inactive; CF NFkB block: inactive; HIF-2a inh: inactive; MITF TRPM1 inh: inactive; Shn3 inh set2: inactive

How did CCOC(=O)C1=CN(Cc2ccco2)S(=O)(=O)NC1c1cccc(OC)c1 (stereo not given) do in these assays?
Peg3 promoter: inactive; KKLEB cytotox: inactive; CF NFkB block: inactive; HIF-2a inh: inactive; MITF TRPM1 inh: inactive; Shn3 inh set2: inactive

How did CC(=O)OCC(=O)[C@@]12OC3(CCCC3)O[C@@H]1C[C@H]1[C@@H]3CCC4=CC(=O)C=C[C@]4(C)[C@@]3(F)[C@@H](O)C[C@@]12C do in these assays?
Peg3 promoter: inactive; KKLEB cytotox: inactive; CF NFkB block: 82; HIF-2a inh: inactive; MITF TRPM1 inh: inactive; Shn3 inh set2: inactive

How did C=CCn1c(SCC(=O)N2CCN(c3ccccc3)CC2)nc2c([nH]c3ccccc32)c1=O do in these assays?
Peg3 promoter: inactive; KKLEB cytotox: inactive; CF NFkB block: inactive; HIF-2a inh: inactive; MITF TRPM1 inh: inactive; Shn3 inh set2: inactive

Results for O=C([C@H]1O[C@@H](n2ccc(=O)[nH]c2=O)[C@H](O)[C@@H]1O)N1CCSC1 ?
Peg3 promoter: inactive; KKLEB cytotox: inactive; CF NFkB block: inactive; HIF-2a inh: inactive; Shn3 inh set2: inactive

How did COc1ccc(CCNC(=O)c2cc3c(=O)n4ccccc4nc3n(Cc3ccco3)c2=N)cc1OC do in these assays?
Peg3 promoter: 73.3; KKLEB cytotox: inactive; CF NFkB block: inactive; HIF-2a inh: inactive; MITF TRPM1 inh: inactive; Shn3 inh set2: inactive

Results for CC1CCCN(CCCNC(=O)c2ccc3c(c2)N(Cc2cccc(Cl)c2)C(=O)c2ccccc2S3=O)C1 (stereo not given) ?
Peg3 promoter: 57; KKLEB cytotox: inactive; CF NFkB block: inactive; HIF-2a inh: inactive; Shn3 inh set2: inactive
